rTrxR1 inhibitor: blocks rat thioredoxin reductase 1; Potency, µM (highest dose often 114 µM), actives largely listed as inhibitors; recombinant rTrxR1, NADPH fluorescence consumption, selenite substrate; O89049; AID 588453; actives 1% (n = 390,000); note: nearly all actives have a fitted effect of over 65% in size
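Rat TrxR1 (90 nM in the dispensed reagent) was pre-reduced with 400 uM NADPH for 5 min at room temperature, then incubated with compound for 15 min. After 400 uM selenite was added, NADPH fluorescence (Ex 340/Em 450 nm) was followed for 8 min.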
VDR inhibitor: vitamin D3 receptor (human) inhibition; VDR-SRC2-3 peptide fluorescence polarization, 2 h; actives 0.93% (n = 400,000); Potency, µM, actives largely listed as inhibitors
Target sequence (P11473 whole entry, looked up): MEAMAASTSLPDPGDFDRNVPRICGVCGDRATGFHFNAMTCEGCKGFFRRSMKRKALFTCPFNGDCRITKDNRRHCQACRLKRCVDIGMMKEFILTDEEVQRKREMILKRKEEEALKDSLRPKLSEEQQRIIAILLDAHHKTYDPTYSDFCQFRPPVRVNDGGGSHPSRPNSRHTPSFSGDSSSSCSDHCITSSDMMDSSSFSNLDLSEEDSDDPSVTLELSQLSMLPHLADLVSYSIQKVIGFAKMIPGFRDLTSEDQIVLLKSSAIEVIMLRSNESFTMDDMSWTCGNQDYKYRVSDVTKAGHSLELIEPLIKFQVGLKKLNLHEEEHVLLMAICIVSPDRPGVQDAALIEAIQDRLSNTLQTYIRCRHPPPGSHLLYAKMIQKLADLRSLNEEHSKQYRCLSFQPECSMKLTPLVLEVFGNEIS
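Measured by FP: displacement of SRC2-3 coactivator peptide from VDR by library compounds, following a two-hour ambient incubation.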
TrxR1 substrate: rat thioredoxin reductase 1 substrate activity | O89049 | purified TrxR1 substrate turnover, NADPH consumption readout | actives 0.01% (n = 390,000) | AID 588456 | Potency, µM (doses to about 114 µM); note: nearly all actives have a fitted effect of over 50% in size
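Rat TrxR1, dispensed at 90 nM, was prereduced with 400 uM NADPH (final) for 5 min at ~22 deg C, then incubated with compound 15 min before 400 uM selenite. A first-read NADPH fluorescence drop versus no-compound background flagged substrates.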
GLS inh: blocks human kidney-isoform glutaminase activity; O94925; GLS enzymatic activity, qHTS titration; Potency, µM (highest dose often 45.5 µM), actives largely listed as inhibitors; actives 0.21% (n = 410,000); AID 624170
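Coupled fluorescence readout: glutamate oxidase/HRP/Amplex Red detect glutamate formed by hKGA from L-glutamine (1 mM solution added). Buffer 45 mM KH2PO4 pH 8.2, 0.02% Tween-20; reads at t0 and 30 min RT.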
KAT2A inh: GCN5L2 (KAT2A) acetyltransferase inhibition. actives 0.21% (n = 390,000). GCN5L2 HAT assay, ThioGlo1 CoA-SH fluorescence. Potency, µM (doses to about 58.9 µM), actives largely listed as inhibitors. Q92830. AID 504327
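Enzyme at 20nM final was mixed with library compounds for 15 min at room temperature. Peptide H3(1-25) at 75uM, acetyl-CoA at 70uM and ThioGlo1 at 50uM were then added. Plates were read immediately and after 20 min (Ex340nm/Em540nm).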
Sfp PPTase inh: Sfp phosphopantetheinyl transferase inhibition. Q9F4F7. actives 3.5% (n = 310,000). Biochemical Sfp PPTase activity, qHTS. Potency, µM, actives largely listed as inhibitors;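 note: the enzyme is Sfp with the accession as filed and its product quenches rhodamine fluorescence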
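Sfp 15 nM + cpd, 15 min RT; start w/ rhodamine-CoA 5 uM, BHQ-2-YbbR 12.5 uM (final); 50 mM Hepes pH 7.6, 10 mM MgCl2, 0.01% NP-40, 0.01% BSA; read 525/598 nm at 0 and 30 min.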
Numbers stand for hits; [ ] = dose if it differs, or a comment. Hits are enriched below; roughly 3.8% of the tested compounds scored in any of these assays. Calls come from the whole dose curve; as a rule, active = well fitted curve in the direction sought with a large enough effect; inconclusive = small, poorly fitted or top-dose-only effect, or another doubt; inactive = no such curve, though single readings can be large; an effect the other way counts as inactive or inconclusive.

`CCc1ccc(/C=C(/C#N)c2nc(-c3ccc(C)cc3)cs2)cc1` gave rTrxR1 inhibitor inactive, VDR inhibitor inactive, TrxR1 substrate inactive[11.4 µM], GLS inh inactive and KAT2A inh inactive.
Screening Cc1cc(/C=C2\SC(=S)NC2=O)c(C)n1C returned rTrxR1 inhibitor 25.1µM, VDR inhibitor inactive, TrxR1 substrate inactive, GLS inh inactive, KAT2A inh inactive and Sfp PPTase inh inactive.
c1ccc(-c2cccc(N3CCCC4(CCNCC4)C3)c2)cc1 was read as VDR inhibitor 50µM, KAT2A inh inactive and Sfp PPTase inh inactive.
For COc1ccc(-c2nn(-c3ccccc3)cc2/C=N/N=C(N)N)cc1OC the results were rTrxR1 inhibitor inactive, VDR inhibitor inactive, TrxR1 substrate inactive, GLS inh inactive, KAT2A inh inactive and Sfp PPTase inh 50µM.
O=C(Nc1cccc2nsnc12)c1ccc(-c2ccc(Br)cc2)o1 was read as rTrxR1 inhibitor inconclusive, VDR inhibitor inconclusive, TrxR1 substrate inactive, GLS inh inactive, KAT2A inh inactive and Sfp PPTase inh 40µM.
`Cc1cc(NC(=O)CSc2nc3cc(C(=O)NCCCOC(C)C)ccc3c(=O)n2Cc2ccco2)no1` gave rTrxR1 inhibitor inactive, VDR inhibitor inactive, TrxR1 substrate inactive, GLS inh inactive, KAT2A inh inactive and Sfp PPTase inh 56µM.
CC(=O)c1ccc(-n2c(CCC(=O)O)ccc2-c2cccs2)cc1 was read as rTrxR1 inhibitor 32µM, VDR inhibitor inconclusive, TrxR1 substrate inactive, GLS inh inactive, KAT2A inh inactive and Sfp PPTase inh 20µM.
Screening Cc1ccc2cccnc2c1NC(=S)NC(=O)c1ccccc1 returned rTrxR1 inhibitor inactive, VDR inhibitor inconclusive, TrxR1 substrate inactive, GLS inh inactive, KAT2A inh inactive and Sfp PPTase inh 18µM.
`COc1ccc(C(=S)Nc2ccc(C)cc2)cc1` gave rTrxR1 inhibitor inactive, VDR inhibitor inconclusive, TrxR1 substrate inactive, GLS inh inactive, KAT2A inh inactive and Sfp PPTase inh 32µM.
Screening Cc1cc(NC(=S)Nc2cccnc2)ccc1Br returned rTrxR1 inhibitor inconclusive, VDR inhibitor inactive, TrxR1 substrate inactive, GLS inh inactive, KAT2A inh inactive and Sfp PPTase inh inactive.
Screening Cc1ccc(NC(=O)CN2CCN(c3ccccn3)CC2)c(Cl)c1 returned rTrxR1 inhibitor inactive[11.4 µM], VDR inhibitor inactive, TrxR1 substrate inactive[11.4 µM], GLS inh inactive, KAT2A inh inactive and Sfp PPTase inh 79µM.
`CC(=O)Nc1nonc1-c1nnc(SCc2ccccc2)n1C` gave rTrxR1 inhibitor inactive, VDR inhibitor inactive, TrxR1 substrate inactive, GLS inh inactive and KAT2A inh inactive.
Screening O=C(Cn1cnnn1)N[C@@H]1C(=O)N2C(C(=O)O)=C(CSc3nncs3)CS[C@H]12 returned GLS inh inactive.
`CCOc1ccccc1NC(=O)C(NCCN(C)C)c1ccccc1` (stereo not drawn) gave rTrxR1 inhibitor inactive, VDR inhibitor inactive, TrxR1 substrate inactive, GLS inh inactive, KAT2A inh inactive and Sfp PPTase inh 79µM.
Screening CC(NC(=O)[C@H](NC(=O)[C@@H]1Cc2ccccc2CN1)c1ccccc1)c1ccccc1 (stereo partly drawn) returned rTrxR1 inhibitor inactive, VDR inhibitor inactive, TrxR1 substrate inactive, GLS inh inactive, KAT2A inh inactive and Sfp PPTase inh inactive.
For Cc1ccc(-c2nnc(Nc3ccc(OC(F)(F)Cl)cc3)c3ccccc23)cc1S(=O)(=O)NC(C)(C)CO the results were rTrxR1 inhibitor inactive, VDR inhibitor inactive, TrxR1 substrate inactive, GLS inh inactive and KAT2A inh inactive.
Screening O=[N+]([O-])c1c(Nc2ccc(O)cc2)cc(N2CCOCC2)c2nonc12 returned rTrxR1 inhibitor inactive, VDR inhibitor inactive, TrxR1 substrate inactive, GLS inh inactive, KAT2A inh inactive and Sfp PPTase inh inactive.

High-throughput results as filed in PubChem.
